Activity calls are given as the source filed them. Unless noted, no rule for the calls is given here.
Legend:
[1] = compounds binding Alexa647 anti-His antibody – biochemical, small-molecule microarray, 635 nm fluorescence, artefact control for SMM control protein annotation, primary screen (AID 1128); details: higher = more signal;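 also: score merges feature fluorescence with signal-to-noise for each printed compound spot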
[2] = test system: Human papillomavirus type 1a E7 protein (residues 1-88); test: HPV1a E7 small-molecule binders, primary screen, biochemical, small-molecule microarray, residues 1-88, 635 nm (AID 1129); details: small-molecule microarray binding, fluorescence 635 nm; higher = more signal
[3] = molecular target: Focal adhesion kinase 1 (Homo sapiens) (UniProt Q05397); test: PTK2 protein binding on printed compound slides – biochemical, small-molecule microarray, 635/667 nm fluorescence, BSA, DTT, primary screen (AID 1130); details: 635 nm fluorescence, higher = more signal;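 also: composite of spot emission at 667 nm and signal to noise over triplicate slides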
Chain of Focal adhesion kinase 1 (Homo sapiens) (Q05397 whole entry, looked up): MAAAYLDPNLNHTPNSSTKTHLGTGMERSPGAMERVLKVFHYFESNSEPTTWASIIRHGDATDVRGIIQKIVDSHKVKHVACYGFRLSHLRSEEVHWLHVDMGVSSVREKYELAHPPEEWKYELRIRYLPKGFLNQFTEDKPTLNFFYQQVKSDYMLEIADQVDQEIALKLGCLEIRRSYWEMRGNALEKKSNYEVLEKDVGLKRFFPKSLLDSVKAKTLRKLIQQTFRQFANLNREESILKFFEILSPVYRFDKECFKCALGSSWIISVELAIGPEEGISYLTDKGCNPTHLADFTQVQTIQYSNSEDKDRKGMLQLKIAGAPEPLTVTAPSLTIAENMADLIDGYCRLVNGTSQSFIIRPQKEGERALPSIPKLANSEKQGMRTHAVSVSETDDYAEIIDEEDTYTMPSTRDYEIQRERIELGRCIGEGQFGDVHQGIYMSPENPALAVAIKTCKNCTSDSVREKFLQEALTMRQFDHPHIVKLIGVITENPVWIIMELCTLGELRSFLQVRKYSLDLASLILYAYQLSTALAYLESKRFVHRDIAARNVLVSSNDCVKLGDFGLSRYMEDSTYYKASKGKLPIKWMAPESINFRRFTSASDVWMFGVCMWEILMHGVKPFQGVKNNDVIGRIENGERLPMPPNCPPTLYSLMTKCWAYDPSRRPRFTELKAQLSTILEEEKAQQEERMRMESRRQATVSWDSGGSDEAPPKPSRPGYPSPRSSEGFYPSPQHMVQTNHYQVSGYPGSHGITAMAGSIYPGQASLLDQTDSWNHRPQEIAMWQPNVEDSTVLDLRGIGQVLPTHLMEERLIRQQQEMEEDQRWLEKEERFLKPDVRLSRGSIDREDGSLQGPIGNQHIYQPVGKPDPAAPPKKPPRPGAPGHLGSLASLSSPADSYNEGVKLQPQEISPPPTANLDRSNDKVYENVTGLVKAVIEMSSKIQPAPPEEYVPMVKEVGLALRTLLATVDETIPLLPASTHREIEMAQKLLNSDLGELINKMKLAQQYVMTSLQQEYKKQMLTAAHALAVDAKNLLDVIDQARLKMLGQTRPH

[4] = test system: Fibrinogen (Alexa647-labelled); test: Alexa647-fibrinogen binding to printed small molecules – biochemical, small-molecule microarray, 635/667 nm fluorescence, artefact control for SMM control-protein annotation, profiling panel (AID 1131); details: fibrinogen-A647 binding fluorescence, higher = more signal;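 also: z-score merges 667 nm fluorescence with per-spot signal-to-noise over triplicate slides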
[5] = molecular target: Follistatin (Homo sapiens) (UniProt P19883); test: FST protein binding to printed compounds – biochemical, small-molecule microarray, 635/667 nm fluorescence, primary screen (AID 1132); details: 635 nm fluorescence, higher = more signal
Chain of Follistatin (Homo sapiens) (P19883 whole entry, looked up): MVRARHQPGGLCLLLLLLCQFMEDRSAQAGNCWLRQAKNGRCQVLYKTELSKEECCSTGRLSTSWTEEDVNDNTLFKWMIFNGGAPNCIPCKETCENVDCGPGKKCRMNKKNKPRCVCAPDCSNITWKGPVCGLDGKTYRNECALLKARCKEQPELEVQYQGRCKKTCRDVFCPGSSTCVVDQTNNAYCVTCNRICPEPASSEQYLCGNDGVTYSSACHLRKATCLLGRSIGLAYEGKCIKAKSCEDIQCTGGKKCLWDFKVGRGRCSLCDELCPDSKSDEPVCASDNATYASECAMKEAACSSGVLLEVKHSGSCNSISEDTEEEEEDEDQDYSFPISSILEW

[6] = molecular target: Fibroblast growth factor 2 (Homo sapiens) (UniProt P09038); test: basic fibroblast growth factor binding to printed compounds – biochemical, small-molecule microarray, 635/667 nm fluorescence, primary screen (AID 1133); details: FGF2, fluorescence 635/667, higher = more signal
Chain of Fibroblast growth factor 2 (Homo sapiens) (P09038 whole entry, looked up): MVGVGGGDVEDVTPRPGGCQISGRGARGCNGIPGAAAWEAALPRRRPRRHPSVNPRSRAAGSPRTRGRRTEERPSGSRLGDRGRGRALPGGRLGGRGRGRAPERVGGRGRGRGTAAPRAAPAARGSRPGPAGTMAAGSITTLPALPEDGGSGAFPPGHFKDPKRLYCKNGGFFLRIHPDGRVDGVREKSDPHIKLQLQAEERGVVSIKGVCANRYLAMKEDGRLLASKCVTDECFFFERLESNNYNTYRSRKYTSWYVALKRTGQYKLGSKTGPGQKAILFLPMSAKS

[7] = JC-1 mitochondrial potential readout, lung cancer cells – cell-based, A549, JC-1 fluorescence, basal, 24 h, 100 nL, profiling panel (AID 1138); details: higher = more signal;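 also: A549 lung adenocarcinoma cells under basal conditions with no added stimulus; test concentration not given here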
[8] = test system: Lefty1; test: Lefty1 protein binding to printed compounds – biochemical, small-molecule microarray, 635/667 nm fluorescence, primary screen (AID 1139); details: fluorescence 635/667, higher = more signal
[9] = test system: wheat germ agglutinin (Triticum aestivum), Alexa647-labelled; test: Alexa647-WGA lectin binding to printed small molecules – biochemical, small-molecule microarray, 635/667 nm fluorescence, artefact control for SMM control-protein annotation, profiling panel (AID 1140); details: WGA-A647 binding, 635 nm fluorescence, higher = more signal;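 also: score merges 667 nm feature emission with signal to noise over triplicate slides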
[10] = molecular target: Luciferin 4-monooxygenase (Photinus pyralis) (UniProt P08659); test: inhibition of purified Photinus pyralis luciferase – biochemical, luminescence, purified enzyme, 2006 set, primary screen (AID 1141); details: purified firefly luciferase, SteadyGlo luminescence, 30 min; higher = more signal, called active from +8 up or from −8 down;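 also: cell-free assay with purified firefly luciferase at 100 ng per well in PBS; test concentration not given here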
Chain of Luciferin 4-monooxygenase (Photinus pyralis) (P08659 whole entry, looked up): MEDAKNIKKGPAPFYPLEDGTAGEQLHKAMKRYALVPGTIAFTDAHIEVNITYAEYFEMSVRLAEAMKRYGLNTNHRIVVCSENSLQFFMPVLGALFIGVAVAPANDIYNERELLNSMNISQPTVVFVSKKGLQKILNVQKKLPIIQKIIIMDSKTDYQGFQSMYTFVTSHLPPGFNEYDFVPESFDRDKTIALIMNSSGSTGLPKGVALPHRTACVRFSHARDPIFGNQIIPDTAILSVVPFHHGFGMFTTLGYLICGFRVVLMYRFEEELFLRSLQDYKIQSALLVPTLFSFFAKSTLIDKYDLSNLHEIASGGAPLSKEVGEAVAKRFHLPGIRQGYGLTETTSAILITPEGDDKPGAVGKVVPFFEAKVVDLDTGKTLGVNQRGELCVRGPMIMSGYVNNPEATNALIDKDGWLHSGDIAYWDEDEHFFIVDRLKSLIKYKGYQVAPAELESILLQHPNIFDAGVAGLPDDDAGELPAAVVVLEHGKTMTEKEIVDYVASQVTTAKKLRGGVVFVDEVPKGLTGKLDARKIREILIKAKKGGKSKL

[11] = test system: Wnt5a (protein binding on small-molecule microarray); test: small molecules binding Wnt5a protein – biophysical, small-molecule microarray, 635/667 nm fluorescence, primary screen (AID 1142); details: 635 nm fluorescence, higher = more signal;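 also: fluorescence read at 667 nm with signal to noise per printed feature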
[12] = ATP-based viability of Huh7 replicon cells – cell-based, CellTiter-Glo luminescence, basal, 48 h, cytotoxicity control for HCV replication inhibitor project, primary screen (AID 1143); details: higher = more signal, called active from +8 up or from −8 down;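 also: Huh7 hepatoma cells carrying a hepatitis C replication reporter with no stimulus; test concentration not given here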
[13] = Pseudomonas biofilm growth suppression – PAO1 strain, BacTiter-Glo luminescence, LB-PBS, primary screen (AID 1144); details: P. aeruginosa PAO1 biofilm, 12 h, higher = more signal
[14] = basal CRE-LacZ reporter activity in PC12 – cell-based, unstimulated, primary screen (AID 1145); details: no forskolin, luminescence, 4.5 h, higher = more signal, called active from +8 up or from −8 down
[15] = forskolin-driven CRE-LacZ activity in PC12 – cell-based, CRE-LacZ reporter, forskolin-stimulated, primary screen (AID 1146); details: luminescence, 4.5 h, higher = more signal, called active from +8 up or from −8 down;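 also: PC12 cells with 6xCRE LacZ reporter stimulated by forskolin 10 µM; beta-galactosidase reporter signal reflecting CREB driven transcription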
[16] = molecular target: Streptavidin (Streptomyces avidinii) (UniProt P22629); test: compounds binding control protein streptavidin – biophysical, small-molecule microarray, 635/667 nm fluorescence, artefact control for SMM compound annotation, primary screen (AID 1147); details: higher = more signal;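 also: signal reflects streptavidin binding to arrayed compounds as a control protein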
Chain of Streptavidin (Streptomyces avidinii) (P22629 whole entry, looked up): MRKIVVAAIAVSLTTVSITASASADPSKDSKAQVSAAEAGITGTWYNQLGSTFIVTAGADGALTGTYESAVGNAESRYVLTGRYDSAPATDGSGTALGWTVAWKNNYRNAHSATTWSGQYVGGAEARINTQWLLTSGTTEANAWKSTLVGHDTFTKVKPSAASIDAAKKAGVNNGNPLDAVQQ

[17] = probe aInhba binding on compound microarray – biochemical, small-molecule microarray, 635/667 nm fluorescence, primary screen (AID 1148); details: higher = more signal;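 also: score merges 667nm spot fluorescence with signal-to-noise for antibody binding to printed compounds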
[18] = molecular target: Torsin-1A (Homo sapiens) (UniProt O14656); test: TOR1A wild-type binding on microarray – cell lysate, small-molecule microarray, lysate, 635/667 nm, primary screen (AID 1149); details: COS7 hTOR1A-WT lysate, 635 nm fluorescence, higher = more signal
Chain of Torsin-1A (Homo sapiens) (O14656 whole entry, looked up): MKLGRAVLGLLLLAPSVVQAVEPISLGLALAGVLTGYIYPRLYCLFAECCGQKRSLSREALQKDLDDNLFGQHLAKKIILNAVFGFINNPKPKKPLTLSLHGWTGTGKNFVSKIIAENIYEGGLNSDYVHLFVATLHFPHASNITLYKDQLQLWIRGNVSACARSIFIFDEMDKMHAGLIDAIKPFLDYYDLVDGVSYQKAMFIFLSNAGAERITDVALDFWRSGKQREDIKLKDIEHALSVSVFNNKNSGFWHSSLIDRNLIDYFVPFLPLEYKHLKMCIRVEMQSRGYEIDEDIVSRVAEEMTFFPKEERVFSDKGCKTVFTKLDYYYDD

[19] = molecular target: Torsin-1A (Homo sapiens) (UniProt O14656); test: torsin A mutant lysate binding on microarrays – cell lysate, small-molecule microarray, COS7 lysate, 635/667 nm fluorescence, primary screen (AID 1150); details: COS7 hTOR1A mutant lysate, 635 nm fluorescence, higher = more signal;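 also: score pools 667 nm emission and signal to noise measuring lysate protein binding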
[20] = test system: Sonic hedgehog protein (Shh); test: Sonic hedgehog microarray binding compounds – biochemical, small-molecule microarray, 635/667 nm fluorescence, primary screen (AID 1151); details: 635 nm fluorescence, higher = more signal;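 also: Shh protein binding to compounds spotted on small-molecule microarray slides; score combines spot fluorescence intensity with signal-to-noise across triplicate slides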

COC(=O)[C@H](C)NC(=O)CCC1CC(OC(=O)NCc2cccc3ccccc23)CC2(CCCC(COC(=O)NCCOc3ccccc3)O2)O1 (stereo not given in full)
composite z-score [1]: 0.334 | composite z-score [2]: 1.12 | composite z-score [3]: 0.549 | composite z-score [4]: 0.793 | composite z-score [5]: 0.145 | composite z-score [6]: -0.142 | z-score [7]: -0.333 | composite z-score [8]: 0.318 | composite z-score [9]: 0.502 | z-score [10]: 1.32 (inactive) | composite z-score [11]: 0.029 | z-score [12]: -2.56 (inactive) | z-score [13]: 0.0153 (inactive) | z-score [14]: -0.709 (inactive) | z-score [15]: 0.222 (inactive) | composite z-score [16]: 0.688 | composite z-score [17]: -0.025 | composite z-score [18]: 0.182 | composite z-score [19]: -0.13 | composite z-score [20]: 0.334

CC(C)[C@@H](OCc1ccccc1)[C@H](C)CON=C1[C@H]2CCn3c(=O)n(-c4ccccc4)c(=O)n3[C@H]2[C@H](O)[C@@H]2O[C@H]12
composite z-score [1]: 2.57 | composite z-score [2]: 0.246 | composite z-score [3]: 0.0884 | composite z-score [4]: -0.0016 | composite z-score [5]: 0.759 | composite z-score [6]: 0.324 | z-score [7]: -0.139 | composite z-score [8]: 0.689 | composite z-score [9]: 0.192 | z-score [10]: 0.0981 (inactive) | composite z-score [11]: 0.186 | z-score [12]: -0.367 (inactive) | z-score [13]: 1.21 (inactive) | z-score [14]: -0.408 (inactive) | z-score [15]: 1.2 (inactive) | composite z-score [16]: 0.164 | composite z-score [17]: -0.128 | composite z-score [18]: 0.0645 | composite z-score [19]: 0.41 | composite z-score [20]: 0.89

CCN1C(=O)[C@H]2[C@H]3[C@H](O)[C@H](O)CC(=NO[C@@H](C)c4cc(-c5c(C)cc(C)cc5C)no4)[C@@H]3CC[C@H]2C1=O
composite z-score [1]: -0.185 | composite z-score [2]: 0.918 | composite z-score [3]: 0.23 | composite z-score [4]: 0.813 | composite z-score [5]: 0.809 | composite z-score [6]: 1.08 | z-score [7]: 0.474 | composite z-score [8]: 0.922 | composite z-score [9]: 1.01 | z-score [10]: 1.06 (inactive) | composite z-score [11]: 0.266 | z-score [12]: -1.74 (inactive) | z-score [13]: 0.847 (inactive) | z-score [14]: 2.08 (inactive) | z-score [15]: 0.205 (inactive) | composite z-score [16]: 0.203 | composite z-score [17]: 0.0756 | composite z-score [18]: 1.22 | composite z-score [19]: 1.33 | composite z-score [20]: 1.15

CCCNC(=O)OC[C@H]1O[C@H](CCON=C2c3cc(OC)ccc3O[C@H](c3cccc(OC)c3)[C@H]2O)C=C[C@@H]1Oc1ccc(OC)cc1
composite z-score [1]: 2.07 | composite z-score [2]: 0.824 | composite z-score [3]: 0.222 | composite z-score [4]: 0.618 | composite z-score [5]: 0.418 | composite z-score [6]: 1.11 | z-score [7]: 1.2 | composite z-score [8]: 0.292 | composite z-score [9]: 0.228 | z-score [10]: 0.652 (inactive) | composite z-score [11]: 0.298 | z-score [12]: -0.69 (inactive) | z-score [13]: 0.298 (inactive) | z-score [14]: 4.37 (inactive) | z-score [15]: 0.469 (inactive) | composite z-score [16]: 0.474 | composite z-score [17]: -0.0011 | composite z-score [18]: 0.442 | composite z-score [19]: 0.818 | composite z-score [20]: 0.436

CC1(C)O[C@H]2OC([C@H](O)CON3C(=O)c4ccccc4C3=O)[C@H](O)[C@H]2O1 (stereo not given in full)
composite z-score [1]: 0.547 | composite z-score [2]: -0.103 | composite z-score [3]: 0.433 | composite z-score [4]: 0.12 | composite z-score [5]: 0.0275 | composite z-score [6]: 0.495 | z-score [7]: -0.487 | composite z-score [8]: 0.291 | composite z-score [9]: 0.561 | z-score [10]: -0.317 (inactive) | composite z-score [11]: -0.0105 | z-score [12]: 0.929 (inactive) | z-score [13]: 0.425 (inactive) | z-score [14]: 0.831 (inactive) | z-score [15]: 0.266 (inactive) | composite z-score [16]: -0.467 | composite z-score [17]: 0.0319 | composite z-score [18]: 0.0012 | composite z-score [19]: 0.129 | composite z-score [20]: 0.0991

CCN1C(=O)[C@H]2[C@H]3[C@H](O)[C@H](O)CC(=NOC[C@@H](O)COCc4ccco4)[C@H]3CC[C@H]2C1=O
composite z-score [1]: -1.13 | composite z-score [2]: -0.516 | composite z-score [3]: 0.0699 | composite z-score [4]: -0.554 | composite z-score [5]: 1.39 | composite z-score [6]: 1.66 | z-score [7]: 0.0801 | composite z-score [8]: 1.55 | composite z-score [9]: -0.976 | z-score [10]: -0.941 (inactive) | composite z-score [11]: -0.13 | z-score [12]: 0.337 (inactive) | z-score [13]: -0.388 (inactive) | z-score [14]: -0.926 (inactive) | z-score [15]: -0.541 (inactive) | composite z-score [16]: -1.09 | composite z-score [17]: -0.241 | composite z-score [18]: 3.04 | composite z-score [19]: 2.87 | composite z-score [20]: 1.97

COC(=O)[C@H](Cc1ccccc1)NC(=O)[C@@H](C)CO
composite z-score [1]: 0.0868 | composite z-score [2]: -0.196 | composite z-score [3]: -0.233 | composite z-score [4]: 0.115 | composite z-score [5]: 1.28 | composite z-score [6]: 0.592 | z-score [7]: -1.2 | composite z-score [8]: 1.5 | composite z-score [9]: 0.821 | z-score [10]: 0.716 (inactive) | composite z-score [11]: 0.276 | z-score [12]: -2.36 (inactive) | z-score [13]: -1.61 (inactive) | z-score [14]: -0.0684 (inactive) | z-score [15]: 0.563 (inactive) | composite z-score [16]: 0.311 | composite z-score [17]: 0.284 | composite z-score [18]: 0.0847 | composite z-score [19]: 0.0866 | composite z-score [20]: 0.643

COC(=O)[C@H](C)NC(=O)CCC1CC(OC(=O)NCc2cccc3ccccc23)CC2(CCCC(COC(=O)NCc3cccc(C(F)(F)F)c3)O2)O1 (stereo not given in full)
composite z-score [1]: 1.12 | composite z-score [2]: 0.818 | composite z-score [3]: 0.0625 | composite z-score [4]: 0.83 | composite z-score [5]: 0.928 | composite z-score [6]: 0.657 | z-score [7]: 1.43 | composite z-score [8]: 0.526 | composite z-score [9]: 0.48 | z-score [10]: -0.552 (inactive) | composite z-score [11]: 0.166 | z-score [12]: -1.33 (inactive) | z-score [13]: -1.07 (inactive) | z-score [14]: -0.0755 (inactive) | z-score [15]: -0.213 (inactive) | composite z-score [16]: 0.925 | composite z-score [17]: 0.444 | composite z-score [18]: 0.241 | composite z-score [19]: 0.225 | composite z-score [20]: 1.04

COC(=O)[C@H](C)NC(=O)CCC1CC(OC(=O)NCc2ccc3c(c2)OCO3)CC2(CCCC(COC(=O)NCCc3ccc(Cl)cc3)O2)O1 (stereo not given in full)
composite z-score [1]: 1.22 | composite z-score [2]: 0.377 | composite z-score [3]: 0.142 | composite z-score [4]: 0.275 | composite z-score [5]: 0.758 | composite z-score [6]: 0.742 | z-score [7]: -0.928 | composite z-score [8]: 0.398 | composite z-score [9]: 0.268 | z-score [10]: 0.839 (inactive) | composite z-score [11]: -0.132 | z-score [12]: 0.173 (inactive) | z-score [13]: -0.0135 (inactive) | z-score [14]: -0.526 (inactive) | z-score [15]: 0.336 (inactive) | composite z-score [16]: -0.334 | composite z-score [17]: -0.159 | composite z-score [18]: -0.157 | composite z-score [19]: 0.193 | composite z-score [20]: 0.579

COc1ccc(O[C@H]2C=C[C@@H](C#Cc3ccccc3)O[C@@H]2CO)cc1
composite z-score [1]: -0.0687 | composite z-score [2]: 0.071 | composite z-score [3]: 0.0306 | composite z-score [4]: 0.744 | composite z-score [5]: 0.365 | composite z-score [6]: 0.0738 | z-score [7]: 0.511 | composite z-score [8]: 0.71 | composite z-score [9]: 0.48 | z-score [10]: -1.67 (inactive) | composite z-score [11]: -0.0391 | z-score [12]: -4.1 (inactive) | z-score [13]: 0.451 (inactive) | z-score [14]: 0.653 (inactive) | z-score [15]: -0.003 (inactive) | composite z-score [16]: 0.966 | composite z-score [17]: -0.182 | composite z-score [18]: -0.0668 | composite z-score [19]: -0.0971 | composite z-score [20]: 0.0864
